The record followed here is PubChem BioAssay AID624330 (Southern Research Specialized Biocontainment Screening …, 2012).

SMILES strings stand for the structures. In all, about 340,000 compounds went through this assay and about 2,100 (0.62%) were called active. Not all results are given here. Potency and affinity values are given separately. Unmarked numbers belong to inactive results.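 How the source made its calls: active means first-screen hits whose inhibition reached a set limit at any dose in the follow-up dose series; inconclusive means inhibition above the set first-screen limit but never retested; inactive means the rest.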

This assay deals with Rac GTPase-activating protein 1 (Homo sapiens) (UniProt Q9H0H5). Nature of the assay: blockers of MgcRacGAP-driven Rac1 GTP hydrolysis – biochemical, ADP Hunter fluorescence, primary and confirmatory, confirmation (AID 624330).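 Further: fluorescence reports GDP produced by GAP-driven GTP hydrolysis.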 Particulars: MgcRacGAP-stimulated Rac1 GTP hydrolysis, at 30 µM, active compounds read high, GST-tagged Rac1 F28L mutant substrate.
Rac GTPase-activating protein 1 (Homo sapiens), sequence (Q9H0H5 whole entry, looked up): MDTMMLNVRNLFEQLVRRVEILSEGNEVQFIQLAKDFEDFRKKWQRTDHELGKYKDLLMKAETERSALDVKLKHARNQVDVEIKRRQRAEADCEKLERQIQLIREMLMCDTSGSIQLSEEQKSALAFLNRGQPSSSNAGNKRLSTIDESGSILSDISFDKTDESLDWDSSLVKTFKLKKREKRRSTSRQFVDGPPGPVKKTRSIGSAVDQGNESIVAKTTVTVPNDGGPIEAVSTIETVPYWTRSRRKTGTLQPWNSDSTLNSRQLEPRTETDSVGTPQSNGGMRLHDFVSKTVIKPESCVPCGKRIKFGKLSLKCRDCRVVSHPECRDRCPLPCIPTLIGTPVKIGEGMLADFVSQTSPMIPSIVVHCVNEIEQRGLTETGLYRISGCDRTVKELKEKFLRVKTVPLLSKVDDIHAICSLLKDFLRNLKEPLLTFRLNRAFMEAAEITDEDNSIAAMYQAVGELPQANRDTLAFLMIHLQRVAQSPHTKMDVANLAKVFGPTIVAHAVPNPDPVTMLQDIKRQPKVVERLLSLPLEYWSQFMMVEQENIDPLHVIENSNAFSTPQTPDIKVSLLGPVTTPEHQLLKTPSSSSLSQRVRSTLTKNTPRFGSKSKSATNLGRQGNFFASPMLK
`CC(C)COC(=O)Cc1c(O)c2ccccc2[nH]c1=O`: the inhibition was 1.69%. Regarding `CN1CCCN(C(=O)c2cccc(Cl)c2)CC1`, the inhibition was 3.23%. `CC(C)CC(CO)N1CCN(C(=O)c2cccc(Cl)c2)CCC1=O` (configuration not stated): the inhibition is 2.07%. Regarding `CCOC(=O)C1CCN(C(=O)c2cccc(Cl)c2)CC1`, the inhibition is 6.23%. For `O=C(c1cccnc1)N1CCN(C(=O)c2cccc(Cl)c2)CC1` the value was -2.27%. As for `COc1ccc(N2C(=O)CC(N3CCN(c4ccc(S(C)(=O)=O)cc4)CC3)C2=O)cc1` (configuration not stated), the figure is -1.2%. As for `CN(C)c1ccc(P(=O)(OCc2ccccc2)C(O)c2ccccc2F)cc1` (configuration not stated), the figure is 0.52%. On to `O=C(Nc1ccc(F)cc1)Nc1nnc(COc2ccccc2F)s1`, for which the inhibition was 10.4%.

Consider `CCOc1cc(S(=O)(=O)NCc2cccs2)ccc1Cl`, for which the inhibition was 8.13%. Take `CN(C1=NC(=O)CS1)c1ccc(O)cc1`: the inhibition is 9.21%. For `CC(=O)NC1=NC(=O)CS1` the value was 2.93%. For `COc1ccc(S(=O)(=O)N2CCC(N3CCCC3)CC2)cc1` the value was 21%; for `Cc1ccc2oc(=O)n(CCOc3ccccc3C)c2c1`, 0.34%.

Consider `N=C1S/C(=C\c2ccc(-c3ccccc3C(=O)O)o2)C(=O)N1c1ccc2c(c1)OCO2`, for which the inhibition was 19.7%. On to `Cc1c(C(=O)O)cccc1-c1ccc(/C=C2/NC(=O)N(c3ccccc3)C2=O)o1`, for which the inhibition is -7.26%. As for `O=C(O)c1ccccc1SC1CC(=O)N(c2ccc3c(c2)OCO3)C1=O` (configuration not stated), the figure is -5.78%; as for `O=C(O)c1ccccc1-c1ccc(/C=C2\SC(=O)N(c3ccccc3)C2=O)o1`, 6.66%; as for `COC(=O)c1ccc(Sc2ccccc2NS(=O)(=O)c2ccc(OC)cc2)nc1`, 7.44%.

For the molecule `CC1(c2nnc(-c3cccc(Cl)c3)o2)CC(c2ccccc2F)=NO1` (configuration not stated), the inhibition was 5.14%.

`CCn1nc(C)c(/C=N/NC(=O)c2ccoc2C)c1C`: the inhibition is 1.28%.

With `O=C1CC(/C=C/c2ccccn2)=Nc2ccccc2N1`, the inhibition was -8.85%.

Turning to `CC(C)n1cc(/C=N/Nc2ccc(C(=O)O)cc2)c2ccccc21`, the inhibition was 24.1%. For `COc1ccc2ccccc2c1/C=N/Nc1ccc(Cl)c(C(=O)O)c1` the value was 17.1%; for `O=C(O)c1cc(N/N=C/c2cccc3ccccc23)ccc1Cl`, 11.3%; for `O=C(O)c1cc(N/N=C/c2ccc(-c3ccccc3)cc2)ccc1Cl`, 5.89%. For `CC(C)CC1NC(=O)c2cc3ccccc3cc2-n2c1nc1ccc(Cl)cc1c2=O` (configuration not stated), the inhibition is 6.29%. For `COCCCNC(=S)NC1CC2CCCC(C1)N2Cc1ccco1` (configuration not stated) the value was 13.1%. `COc1ccccc1NS(=O)(=O)c1cc(N)ccc1N1CCOCC1`: the inhibition is 16.4%. In the case of `Nc1ccc(N2CCCCC2)c(S(=O)(=O)Nc2ccc(Cl)cc2)c1`, the inhibition is 3.13%. For `COc1ccccc1NS(=O)(=O)c1cc(N)ccc1N1CCCCC1` the value was 5.74%; for `O=C(Nc1ccc(N2CCCC2)c(S(=O)(=O)Nc2cccc(C(F)(F)F)c2)c1)c1cccs1`, 7.15%. Consider `O=C(NNC(=O)c1cc2ccccc2cc1O)c1cccs1`, for which the inhibition was 3.14%.

In the case of `Cc1cccc(N2CCN(C(=O)C3CCC(=O)N(Cc4ccccc4F)C3)CC2)c1C` (configuration not stated), the inhibition is -9.79%. Consider `CCn1cc(/C=C(\NC(=O)c2ccccc2)C(=O)N2CCOCC2)c2ccccc21`, for which the inhibition is 9.74%. As to `Nc1no[n+]([O-])c1-c1ccccc1`, the inhibition is 7.71%.

In the case of `CCCC(=O)Nc1cc(-c2nc3ncccc3o2)ccc1Cl`, the inhibition was 6.17%. As for `O=C(O)CCn1cc(/C=C2/NC(=S)N(c3ccccc3)C2=O)c(-c2ccccc2)n1`, the figure is 7.18%; as for `O=C(O)CCn1cc(/C=C2\NC(=S)N(c3ccccc3)C2=O)c(-c2ccc(Br)cc2)n1`, 0.36%. Regarding `Cc1ccc(-c2nn(CCC(=O)O)cc2/C=C\C(=O)c2ccc(Br)cc2)cc1`, the inhibition was -9.64%. Regarding `O=C(O)CCn1cc(C(=O)O)c(-c2ccccc2)n1`, the inhibition is 9.41%.

Regarding `NC(=S)N/N=C/c1cn(CCC(=O)O)nc1-c1cccc(Br)c1`, the inhibition was 12.2%.

As for `O=Cc1cn(CCC(=O)O)nc1-c1cccc(Br)c1`, the inhibition is -0.73%. `Cc1ccc(C2=NN3C(=O)c4ccccc4C3C2)cc1` (configuration not stated): the inhibition was -20.3%. Regarding `COCCC(=O)N1CCCC(C(=O)c2ccccc2SC)C1` (configuration not stated), the inhibition is 1.95%. Turning to `COc1ccc(-n2nnnc2SCC(=O)Nc2cccc(O)c2)cc1`, the inhibition was 8.11%. In the case of `CCOC(=O)C1(Cc2cccc(OC)c2)CCN(Cc2cccc3cnccc23)CC1`, the inhibition was -0.92%. For `O=C(C=Cc1ccco1)N1CCOCC1` the value was 8.8%; for `Cc1ccc(C=C2C=C(c3ccccc3)OC2=O)cc1`, 11.5%; for `CN(C)c1ccc(C=C2C=C(c3ccccc3)OC2=O)cc1`, -3.66%. For `NC(=S)Cc1ccccc1Cl` the value was 8.51%.

Consider `O=C(O)c1ccc(O)cc1O`, for which the inhibition is 6.35%. As for `OC(CCN1CCCCC1)(c1ccccc1)C1C[C@@H]2C=C[C@H]1C2` (some centres not stated), the figure is 0.59%. As for `CCc1cc2c(=O)c(-c3nc4ccccc4n3C)c(COCC(=O)O)oc2cc1O`, the inhibition is 3.02%. As for `CCCCn1c(=O)c(CCC(=O)O)nc2ccccc21`, the figure is -3.87%.

In the case of `CCN(CC)Cc1c(O)ccc2cc(-c3nc4ccccc4n3C)c(=O)oc12`, the inhibition was 2.29%.

`CCc1cc(-c2n[nH]c(C)c2-c2nc3ccccc3n2C)c(O)c(CN2CCN(C)CC2)c1O`: the inhibition was 1.55%. For `CCOC(=O)C1CCCN(C(=O)c2ccccc2[N+](=O)[O-])C1` (configuration not stated) the value was 3.25%.

On to `CCCCC/C=C/C1=CC(=O)C[C@H](c2ccc3c(c2)OCO3)C1`, for which the inhibition is 5.09%. As for `CN(Cc1ccno1)Cc1cn(Cc2ccccc2)nc1-c1ccc2c(c1)OCO2`, the figure is 9.52%; as for `COc1ccc(CCNC(=O)COC(=O)C2COc3ccccc3O2)cc1` (configuration not stated), 2.96%; as for `CC(=O)N1CCN(S(=O)(=O)c2cccc(C(=O)NCCc3ccc(Cl)cc3)c2)CC1`, 5.57%. As for `CCOc1ccc(Oc2ccccc2NC(=O)C2=COCCO2)cc1`, the figure is -5.82%.

What is called inhibition is the change of the read-out against control, counted positive when it falls.
